RORg inh = qHTS for inhibitors of ROR gamma transcriptional activity; Drosophila S2 Gal4-RORgamma UAS-luciferase reporter, 20 h; Potency, µM (top dose mostly 53.6 µM), without a hit: at the top dose activity change, negative = inhibition, actives largely listed as inhibitors; 310,000 compounds, 5.4% hits; AID 2551, 2010; further: nearly all actives have a fitted effect of over 60% in size
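Drosophila Schneider cells stably carrying a metallothionein-driven Gal4 DBD–ROR gamma fusion and a UAS-Photinus luciferase reporter were exposed to compound for 1 hr, then induced with copper sulfate (700 uM final) for 20 hr at ambient temperature before luminescence reading.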
TDP1 block = qHTS Assay for Inhibitors of Tyrosyl-DNA Phosphodiesterase (TDP1) | recombinant TDP1, AlphaScreen DNA substrate cleavage | 350,000 compounds, 0.28% hits | Potency, µM (doses to about 130 µM), for inactives: at the top dose activity change, negative = inhibition, most hits filed as inhibitors | Tyrosyl-DNA phosphodiesterase 1 (Homo sapiens), Q9NUW8; further: nearly all actives have a fitted effect of over 40% in size
Target sequence (Q9NUW8 whole entry, looked up): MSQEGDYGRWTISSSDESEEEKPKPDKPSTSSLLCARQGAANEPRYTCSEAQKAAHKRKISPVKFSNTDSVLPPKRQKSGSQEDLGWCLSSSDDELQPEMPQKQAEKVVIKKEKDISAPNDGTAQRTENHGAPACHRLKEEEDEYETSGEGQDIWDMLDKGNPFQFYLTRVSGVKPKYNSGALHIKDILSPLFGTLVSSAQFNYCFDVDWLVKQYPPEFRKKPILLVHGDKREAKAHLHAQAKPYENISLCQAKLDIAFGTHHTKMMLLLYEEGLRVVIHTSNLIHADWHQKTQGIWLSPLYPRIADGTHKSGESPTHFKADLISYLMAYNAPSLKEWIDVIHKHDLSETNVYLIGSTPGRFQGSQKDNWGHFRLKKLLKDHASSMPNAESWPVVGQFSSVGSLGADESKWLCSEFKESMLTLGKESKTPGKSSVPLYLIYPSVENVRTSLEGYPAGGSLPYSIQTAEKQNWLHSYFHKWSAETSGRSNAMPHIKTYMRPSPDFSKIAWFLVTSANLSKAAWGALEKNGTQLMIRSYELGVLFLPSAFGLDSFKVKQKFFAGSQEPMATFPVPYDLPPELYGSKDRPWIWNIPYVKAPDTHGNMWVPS
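Steps: enzyme plus compound, 15 min RT; add biotin/phosphotyrosine-FITC oligonucleotide (15 nM final), react 5 min; add donor/acceptor beads (10 ug/ml final), 10 min; read AlphaScreen. Tdp1 at 1 nM final.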
TDP1 cell noCPT = qHTS for Inhibitors of human tyrosyl-DNA phosphodiesterase 1 (TDP1): qHTS in cells in absence of CPT. Potency, µM (series often up to 46.2 µM), without a hit: at the highest dose activity change, negative = growth inhibition, hits mostly inhibitors. 420,000 compounds, 15% hits. DT40 Tdp1-/- hTDP1 cells, no CPT, ATP luminescence, 48 h; further: nearly all actives have a fitted effect of over 55% in size
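No-CPT arm: Tdp1-/-;hTDP1 DT40 cells (400/well) plus compounds, incubated ≥48 hr at 37 °C. Readout CellTiter-Glo luminescence.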
TDP1 cell CPT = qHTS for Inhibitors of human tyrosyl-DNA phosphodiesterase 1 (TDP1): qHTS in cells in presence of CPT; chicken DT40 Tdp1-/-;hTDP1 cells + 20 nM CPT, ATP luminescence, 48 h; Potency, µM (highest dose often 46.2 µM), without a hit: top-dose activity change, negative = growth inhibition, hits mostly inhibitors; 420,000 compounds, 12% hits; AID 686979, 2013; further: nearly all actives have a fitted effect of over 55% in size
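Chicken DT40 Tdp1-/- cells stably complemented with human TDP1 were seeded at 400 cells/well in medium containing 20 nM camptothecin, exposed to pin-transferred compounds, and grown at 37 °C for at least 48 hr. Viability was read as ATP luminescence.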
VP16 counter = VP16 counterscreen qHTS for inhibitors of ROR gamma transcriptional activity; Drosophila S2 Gal4-VP16 UAS-luciferase, luminescence, 20 h; Potency, µM (series often up to 53.6 µM), for inactives: at the top dose activity, negative = inhibition, actives largely listed as inhibitors; 310,000 compounds, 3.5% hits;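 further: Gal4-VP16 expression switched on by copper sulfate through the metallothionein promoter; nearly all actives have a fitted effect of over 50% in size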
Active calls of the source: *; u = inconclusive; x = no result given; [ ] = remark or other dose. Only some compounds are listed: those with a hit (about 19% of all), similar ones and a draw of the others. The call rests on the fitted dose curve; in most records, active means well fitted curve in the direction sought with a large enough effect; inconclusive means small, poorly fitted or top-dose-only effect, or another doubt; inactive means no such curve, though single readings can be large; an effect the other way counts as inactive or inconclusive. On the % scale 0 is the no-effect control and ±100 the full control effect; potency means the concentration at half of the fitted maximal effect.

SMILES	RORg inh	TDP1 block	TDP1 cell noCPT	TDP1 cell CPT	VP16 counter
O=S(=O)(c1ccc(Cl)cc1)N1CCN(c2ncccn2)CC1	14%	0%	-22%	2%	-5%
O=C(Nc1ccc(Br)cc1)C1CCCN(S(=O)(=O)c2cccnc2)C1 (configuration not stated)	44%	3%	26µM*	23µM*	-10%
O=C(OC1C[C@H]2CC[C@@H](C1)[N+]21CCCC1)C(O)(c1ccccc1)c1ccccc1 (some centres not stated)	2%	x	-9%	12%	-3%
CN1N=C(C(=O)N2CCCC(N3CCN(c4ccc(F)cc4)CC3)C2)CCC1=O (configuration not stated)	-9%	3%	-28%	0%	1%
COC(=O)CC(NC(=O)Nc1ccc(C)cc1)c1cccc([N+](=O)[O-])c1 (configuration not stated)	1%	8%	-8%	0%	-9%[10 µM]
COc1ccccc1NC(=S)NNC(=O)c1cc(C)nn1C	-5%	6%	-5%	-1%	14%
COc1ccc(-c2noc(N3CCC(C(=O)NC(C)c4ccccc4)CC3)n2)cc1 (configuration not stated)	1%	x	26µM*	u	-2%
COCCn1ccc2c(OCC(=O)Nc3cc(OC)ccc3OC)cccc2c1=O	x	0%	15µM*	u	x
C=CCNC(=O)c1ccc2c(=O)n(CCCN3CCCC3=O)c(=S)[nH]c2c1	36%	3%	2%	12%	-4%[10 µM]
COc1ccc2nc(Nc3sc4c(c3C(N)=O)CCCC4)sc2c1	1.4µM*	2%	u	16µM*	3.5µM*
COc1ccc(C2=C(C)C(=NCCCN3CCN(c4cc(C)ccc4C)CC3)NS2(=O)=O)cc1	x	9%	-103%	4.6µM*	x
CCOC(=O)N1CCC(N(CCN(C)C)C(=S)Nc2cc(Cl)ccc2C)CC1	-44%	-1%	-4%	-6%	-5%
COC(=O)c1ccc(CSc2nc3c([nH]c4ccccc43)c(=O)n2-c2ccc(OC)cc2)o1	x	3%	18µM*	18µM*	x
C[C@@H]1CN([C@H](C)CO)C(=O)CCCn2nncc2CO[C@H]1CN(C)C(=O)c1cc(-c2ccccc2)on1	x	x	-16%	-9%	x
Cc1cc(C)n(CC(=O)N/N=C/c2cccc([N+](=O)[O-])c2)n1	-41%	3%	-13%	-7%	-11%
CCOc1ccc(Br)cc1C(=O)N/N=C/c1ccccn1	11µM*	x	u	u	2%
CC(NC(=O)CSc1n[nH]c(-c2ccccc2Cl)n1)c1nc2ccccc2[nH]1 (configuration not stated)	x	0%	-3%	-6%	x
COc1ccc(C(O)c2nc3ccccc3s2)cc1 (configuration not stated)	27%	-2%	x	x	3%
CCOC(=O)C1(Cc2cccc(Cl)c2)CCCN(C(=O)c2c(CC)noc2C)C1 (configuration not stated)	0%	7%	12µM*	u	u
COc1ccc(Cl)cc1-c1cc(C(=O)NCc2ccc(C(F)(F)F)cc2)[nH]n1	x	x	7.3µM*	4.6µM*	x
O=S(=O)(NCCc1nnc2ccc(SCc3ccccc3Cl)nn12)c1ccccc1	x	8%	23µM*	16µM*	x
CCCC(=O)Nc1ccccc1N1CCN(C(=O)C(C)C)CC1	-4%[10 µM]	6%	-26%	-4%	2%
COC(=O)c1[nH]c2ccc(Br)cc2c1NC(=O)C(C)N1CCN(C2CCCCC2)CC1 (configuration not stated)	2%	4%	16µM*	5.2µM*	u
COc1ccc(CC(=O)Nc2ccc(-c3nnc(-c4ccccc4)o3)cc2)cc1OC	24%	9%	0%	-10%	-12%
CCCn1c(CNS(=O)(=O)c2ccc(C)cc2)nc2ccccc21	11µM*	0%	u	u	u
SMILES	RORg inh	TDP1 block	TDP1 cell noCPT	TDP1 cell CPT	VP16 counter
CC(NC(=O)c1cccc(N(C)C)c1)c1ccc(-n2ccnc2)cc1 (configuration not stated)	37%	6%	-28%	2%	3%
Cc1ccn2c(CN3CCOCC3)c(-c3ccccc3)nc2c1	-52%	0%	u	-29%	-2%
Cc1cc(=O)[nH]c(N/N=C/c2c(C)oc3ccccc23)n1	12%	5%	u	12µM*	8%
COc1ccccc1N1CC(C(=O)Nc2nc(C)cs2)CC1=O (configuration not stated)	x	1%	-26%	-27%	x
Fc1ccc(OCCCCCN2CCCC2)cc1	7%	3%	-5%	-20%	-4%
CCN1C(=NCCc2ccccn2)N[C@@H](c2cccc(C(F)(F)F)c2)C(C(=O)OC)=C1C	-8%	0%	16µM*	11µM*	-6%
CN(C)CC(O)c1ccc(C=Cc2ccc(Cl)cc2)cc1 (configuration not stated)	x	x	7.3µM*	7.3µM*	x
COc1ccc(CN2CCC(Oc3ccc(C(=O)NCc4ccccn4)cc3)CC2)c(F)c1	13%	4%[56.1 µM]	u	u	4%
O=C1N(c2ccccc2C(F)(F)F)O[C@]1(c1ccccc1)C1CCCCC1	x	-11%	-11%	-9%	x
O=S(=O)(NNC(=S)NCC1CCCO1)c1cc(Cl)ccc1Cl (configuration not stated)	-3%	4%	-4%	1%	-8%
Cc1cccc(NC(=O)C2CCN(S(C)(=O)=O)CC2)c1C	-8%	x	-15%	-4%	1%
Cc1ccc(Cn2ncc3c(N4CCN(c5ccc(C)cc5)CC4)ncnc32)cc1	4%	4%	u	-25%	-2%
O=C(Nc1nc2ccccc2[nH]1)C1CCC1	u	2%	23µM*	u	u
O=C1CC(Sc2nnc(-c3ccccc3O)o2)C(=O)N1c1ccccc1 (configuration not stated)	u	4%	4.6µM*	4.6µM*	u
CCOc1ccccc1Nc1nc(N)nc(CSc2nncn2C)n1	11%	2%	1%	6%	8%
CC(C)(C)NC(=O)CCN(/N=C/c1ccccc1F)C1=NS(=O)(=O)c2ccccc21	19%	x	21µM*	u	-2%
COc1ccc(S(=O)(=O)n2ccc(-c3cnc(-c4ccccc4)s3)n2)cc1	34%	-2%	u	u	-5%
CCOC(=O)Cn1c(=NC(=O)c2cc(-c3cccs3)nc3ccccc23)sc2cc(S(N)(=O)=O)ccc21	16µM*	2%	16µM*	23µM*	11µM*
CC(C)(C)c1cc(/C=N/O)cc(C(C)(C)C)c1O	26%	0%	u	-28%	5%
CCc1ccc(S(=O)(=O)c2nnn3c2nc(NC2CCCC2)c2sccc23)cc1	x	5%	u	23µM*	x
S=c1nc[nH]c2c1sc1nc(N3CCOCC3)c3c(c12)CCCC3	-9%	3%	23µM*	u	5%[10 µM]
COc1ccc(C(=O)N(c2ccc(C)cc2)S(=O)(=O)c2ccc(C)cc2)cc1	x	3%	23µM*	18µM*	x
